Experiment [1] is described as follows: optical density shifts of acrAB sulA E. coli – strain DRC41, OD650, 48 h, E. coli filamentation inducer project, primary screen (AID 1152).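 Note: E. coli MC1000 strain DRC41 lacking acrAB efflux pump and sulA.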 To be noted: higher = more signal, called active from +8 up or from −8 down.
Experiment [2] is described as follows: probe aLefty1 binding on compound microarray – biochemical, small-molecule microarray, 635/667 nm fluorescence, primary screen (AID 1153).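 Note: score merges spot fluorescence with signal-to-noise ratio from the scanned slide images.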 The note with it: higher = more signal.
The nature of experiment [3]: plasmodial surface anion channel blockers, osmotic lysis – cell-based, P. falciparum Indochina, OD700, 1 h, primary screen (AID 1154). To be noted: P. falciparum Indochina infected RBC osmotic lysis, higher = more signal, called active from +8 up or from −8 down.
A short description of experiment [4]: plasmodial surface anion channel blockers, osmotic lysis – cell-based, P. falciparum Indochina, OD700, 2 h, primary screen (AID 1155).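 Note: lysis reports solute entry through the parasite surface anion channel PSAC.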 The note with it: P. falciparum Indochina infected erythrocytes, higher = more signal, called active from +8 up or from −8 down.
Experiment [5] in a line: changes in parasitized red cell lysis, either direction – P. falciparum Indochina, OD700, 3 h, PSAC antagonist project, primary screen (AID 1156). The note with it: P. falciparum-infected erythrocytes, osmotic lysis, higher = more signal, called active from +8 up or from −8 down.
A short description of experiment [6]: plasmodial surface anion channel blockers, osmotic lysis – cell-based, P. falciparum Indochina, OD700, 18 h, primary screen (AID 1157). The note with it: P. falciparum Indochina infected erythrocytes, osmotic lysis OD700, 18 h; higher = more signal, called active from +8 up or from −8 down.
Experiment [7] can be described thus: S6 kinase pathway phospho-S6 level changes – cell-based, A549, cytoblot, luminescence, serum-stimulated, primary screen (AID 1158).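 Note: serum-stimulated A549 lung adenocarcinoma cells; signal is phosphorylated S6 detected by cytoblot immunostaining with HRP secondary.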 To be noted: 5 h, higher = more signal.
In experiment [8] the target is NADPH oxidase 2 (Homo sapiens) (UniProt P04839). The experiment can be described thus: compounds shifting NOX2 Amplex Red fluorescence – cell-based, HEK293-NOX2, PMA-stimulated, NOX inhibitor project, primary screen (AID 1159). Note: test concentration not given here. To be noted: 45 min, higher = more signal, called active from +8 up or from −8 down.
Sequence of NADPH oxidase 2 (Homo sapiens) (P04839 whole entry, looked up): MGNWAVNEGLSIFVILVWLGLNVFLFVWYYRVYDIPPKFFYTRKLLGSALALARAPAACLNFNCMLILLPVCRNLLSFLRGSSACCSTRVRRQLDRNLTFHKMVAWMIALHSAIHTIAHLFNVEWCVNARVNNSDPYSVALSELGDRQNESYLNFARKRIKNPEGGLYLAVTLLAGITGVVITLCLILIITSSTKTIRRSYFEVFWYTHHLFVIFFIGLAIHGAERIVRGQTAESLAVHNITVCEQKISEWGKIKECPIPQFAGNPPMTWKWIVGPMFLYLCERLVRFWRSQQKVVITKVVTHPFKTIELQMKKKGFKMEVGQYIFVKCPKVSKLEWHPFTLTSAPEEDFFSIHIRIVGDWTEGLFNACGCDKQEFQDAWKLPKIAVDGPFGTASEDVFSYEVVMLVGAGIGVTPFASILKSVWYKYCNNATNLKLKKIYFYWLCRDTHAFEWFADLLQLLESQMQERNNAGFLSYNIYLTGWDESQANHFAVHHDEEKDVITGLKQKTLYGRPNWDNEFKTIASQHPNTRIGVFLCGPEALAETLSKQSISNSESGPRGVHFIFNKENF
Experiment [9] concerns the target NADPH oxidase 4 (Homo sapiens) (UniProt Q9NPH5). The experiment can be described thus: compounds shifting NOX4 Amplex Red fluorescence – cell-based, HEK293-NOX4, tetracycline-induced, NOX inhibitor project, primary screen (AID 1160). The note with it: HEK293-NOX4, Amplex Red H2O2 fluorescence, 45 min; higher = more signal, called active from +8 up or from −8 down.

The target of experiment [10] is NADPH oxidase 5 (Homo sapiens) (UniProt Q96PH1). The experiment can be described thus: compounds shifting NOX5 Amplex Red fluorescence – cell-based, HEK293-NOX5, NOX inhibitor project, primary screen (AID 1161). The note with it: HEK293-NOX5, ionomycin, 45 min, higher = more signal.
Sequence of NADPH oxidase 5 (Homo sapiens) (Q96PH1 whole entry, looked up): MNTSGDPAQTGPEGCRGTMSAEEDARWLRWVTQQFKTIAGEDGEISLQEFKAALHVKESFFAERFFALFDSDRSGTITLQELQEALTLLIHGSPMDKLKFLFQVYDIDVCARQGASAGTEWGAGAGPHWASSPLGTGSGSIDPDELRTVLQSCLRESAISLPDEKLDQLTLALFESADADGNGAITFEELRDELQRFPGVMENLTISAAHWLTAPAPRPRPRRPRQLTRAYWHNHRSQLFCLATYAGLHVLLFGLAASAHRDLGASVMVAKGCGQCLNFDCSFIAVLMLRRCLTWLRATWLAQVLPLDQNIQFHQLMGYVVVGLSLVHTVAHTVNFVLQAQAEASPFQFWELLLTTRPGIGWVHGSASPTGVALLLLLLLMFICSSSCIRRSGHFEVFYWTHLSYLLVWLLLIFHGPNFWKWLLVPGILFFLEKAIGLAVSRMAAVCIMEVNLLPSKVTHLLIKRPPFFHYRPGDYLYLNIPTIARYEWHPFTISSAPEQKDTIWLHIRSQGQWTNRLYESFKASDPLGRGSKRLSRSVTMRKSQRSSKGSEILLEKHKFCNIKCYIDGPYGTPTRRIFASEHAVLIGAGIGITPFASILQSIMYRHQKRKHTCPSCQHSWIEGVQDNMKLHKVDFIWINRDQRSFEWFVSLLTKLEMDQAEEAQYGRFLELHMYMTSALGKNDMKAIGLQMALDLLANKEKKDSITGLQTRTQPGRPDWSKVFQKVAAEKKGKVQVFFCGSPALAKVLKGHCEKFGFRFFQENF

Molecules are shown by their SMILES. Active and inactive are the calls of the source.

Sequence of NADPH oxidase 4 (Homo sapiens) (Q9NPH5 whole entry, looked up): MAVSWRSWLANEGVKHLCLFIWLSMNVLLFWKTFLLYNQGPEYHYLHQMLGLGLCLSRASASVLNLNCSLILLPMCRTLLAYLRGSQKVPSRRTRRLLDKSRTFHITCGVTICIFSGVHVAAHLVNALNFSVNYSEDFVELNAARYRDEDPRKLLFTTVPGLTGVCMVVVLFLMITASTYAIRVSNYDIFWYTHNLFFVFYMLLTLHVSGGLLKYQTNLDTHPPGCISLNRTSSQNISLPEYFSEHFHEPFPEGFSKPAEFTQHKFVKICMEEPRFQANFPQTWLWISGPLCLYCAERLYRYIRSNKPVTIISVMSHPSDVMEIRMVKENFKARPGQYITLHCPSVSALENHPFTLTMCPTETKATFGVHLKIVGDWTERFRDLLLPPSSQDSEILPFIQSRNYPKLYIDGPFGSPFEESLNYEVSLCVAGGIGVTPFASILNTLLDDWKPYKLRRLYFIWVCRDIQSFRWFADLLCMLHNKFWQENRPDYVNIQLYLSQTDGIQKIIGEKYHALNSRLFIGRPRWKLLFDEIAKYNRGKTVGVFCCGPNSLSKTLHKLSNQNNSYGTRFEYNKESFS

With `CC(C)N1C(=O)c2ccccc2[C@](C)(C(=O)NCc2ccccc2)[C@@H]1c1ccc(CO)cc1`, the z-score was -0.884 (inactive) in experiment [1]; 1.53 (inactive) in experiment [3]; 0.349 (inactive) in experiment [4]; 0.24 (inactive) in experiment [5]; 0.645 (inactive) in experiment [6]; 0.0331 in experiment [7]. In addition, the z-score in experiment [8] is -0.291 (inactive); in [9], -0.0216 (inactive); in experiment [10] it was -0.54. Further, the composite z-score in experiment [2] is -0.101.
As for `COCCOC(=O)N1C(=O)[C@@]2(c3cc(C#CC4=CCCCC4)ccc31)[C@H](C(=O)Nc1nc3ccccc3s1)[C@H]1C(=O)O[C@H](c3ccccc3)[C@H](c3ccccc3)N1[C@@H]2c1ccccc1OCCO`, the z-score in experiment [1] was 0.687 (inactive); in experiment [3], 2.84 (inactive); in [4] it was 0.926 (inactive); in experiment [5], -0.0917 (inactive); in experiment [6] it was 0.436 (inactive); in [7], 1.93. Besides, the z-score is 0.102 (inactive) in [8], 0.056 (inactive) in [9] and -1.83 in experiment [10]. The composite z-score in experiment [2] was determined as 1.43.
For the molecule `CC(C)(C)OC(=O)CC[C@@]12N=C(c3ccc(OCCCO)cc3)O[C@@H]1c1ccccc1N(CCS(=O)(=O)c1ccccc1)C2=O`, the z-score was 0.864 (inactive) in experiment [1]; 30.9 (active) in experiment [3]; 27.6 (active) in [4]; 3.49 (inactive) in experiment [5]; 8.22 (active) in [6]; 1.84 in experiment [7]. The results for the z-score in experiment [8], in experiment [9] and in experiment [10] were -0.619 (inactive), 0.801 (inactive) and -2.14, respectively. This molecule had a composite z-score in experiment [2] of 0.334.
As for `O=C1[C@H]2C=C(Br)[C@H](C[C@@H]2OCCCCO)[C@@]12CO2`, the z-score in experiment [1] is -1.11 (inactive); in experiment [3], 1.31 (inactive); in experiment [4], 0.317 (inactive); in experiment [5], 1.17 (inactive); in [6] it was -0.0393 (inactive); in experiment [7], -0.401. The figures for the z-score in [8], in experiment [9] and in experiment [10] were 0.45 (inactive), 0.602 (inactive) and 0.188, respectively. This molecule also had a composite z-score in experiment [2] of 0.0911.
Regarding `COC(=O)[C@@]1(Cc2ccc(OC)cc2)[C@H]2c3cc(C(=O)N4CCCC4)n(Cc4ccc(OC)c(OC)c4)c3C[C@H]2CN1C(=O)c1ccccc1`, the z-score is -1.08 (inactive) in experiment [1]; 4.08 (inactive) in [3]; 0.81 (inactive) in [4]; 1.92 (inactive) in [5]; 0.91 (inactive) in [6]; 0.0413 in [7]. Further, the z-score in [8] is 0.555 (inactive); in [9] it was 0.235 (inactive); in experiment [10] it was -3.23. Further, the composite z-score in experiment [2] was 1.61.
Turning to `CC(=O)N1Cc2ccccc2C[C@@]2(COC(c3ccc(OCCCO)cc3)=N2)C1=O`, the z-score is 2.48 (inactive) in experiment [1]; 28.1 (active) in experiment [3]; 13.4 (active) in experiment [4]; 2.79 (inactive) in experiment [5]; 1.7 (inactive) in experiment [6]; 2.28 in experiment [7]. In addition, the z-score in [8] is -1 (inactive); in experiment [9], 1.74 (inactive); in [10], -1.24. The composite z-score in experiment [2] is 0.611.
For `CCCC=C(CCC)[C@@H](NS(=O)(=O)c1cccs1)c1ccc(C(=O)OC)cc1`, the z-score in [1] is -1.35 (inactive); in [3], 1.19 (inactive); in experiment [4], 0.0633 (inactive); in [5] it was 1.28 (inactive); in experiment [6], 0.567 (inactive); in [7], -1.13. Besides, the z-score was -0.547 (inactive) in experiment [8], -3.59 (inactive) in experiment [9] and 0.708 in experiment [10]. The composite z-score in [2] turned out to be 0.133.
For `C=CCN1C(=O)[C@]2(O[C@H](CCO)[C@@H]([Si](C)(C)c3ccc(OC)cc3)[C@@H]2C)c2cc(N3C(=O)c4cccc5cccc3c45)ccc21`, the z-score in experiment [1] is 0.568 (inactive); in experiment [3] it was 6.44 (inactive); in [4], 4.41 (inactive); in experiment [5], 0.0626 (inactive); in experiment [6], 2.83 (inactive); in experiment [7], 1.03. In addition, the values for the z-score in [8], in experiment [9] and in experiment [10] were 0.924 (inactive), 0.4 (inactive) and 0.0361, respectively. Besides, the composite z-score in [2] was found to be 0.178.
In the case of `Cc1ccc(S[C@]2(C(=O)NCC(C)C)CC(=O)N(Cc3cc(C(F)(F)F)cc(C(F)(F)F)c3)[C@@H]2c2ccc(CO)cc2I)cc1`, the z-score in experiment [1] is -0.336 (inactive); in experiment [3], 2.53 (inactive); in experiment [4] it was -0.449 (inactive); in experiment [5] it was 0.767 (inactive); in experiment [6], 0.278 (inactive); in experiment [7], -0.301. Further, the z-score in [8] is 2.07 (inactive); in experiment [9], -1.39 (inactive); in experiment [10], -0.95. The molecule also displayed a composite z-score in [2] of 0.12.
Regarding `COC(=O)[C@@]1(Cc2ccccc2)[C@H]2c3cc(C(=O)N4CCCC4)n(CC4CC4)c3C[C@H]2CN1C(=O)c1ccccc1`, the z-score in [1] was -1.47 (inactive); in experiment [3], 1.15 (inactive); in [4], 0.194 (inactive); in experiment [5], 1.68 (inactive); in experiment [6], 0.69 (inactive); in experiment [7] it was 0.222. Besides, the figures for the z-score in experiment [8], in [9] and in [10] were -0.295 (inactive), -2.68 (inactive) and -2.49, respectively. The molecule further gave a composite z-score in [2] of 1.54.

These data come from PubChem BioAssay.
